For six compounds, growth results are on record in PubChem BioAssay (NCI).

Where “and” joins values, the source holds several entries; their conditions need not be identical. Identical values can stand only once. About 83,000 compounds went through this panel and 20% of them were active in at least one assay; those are over-represented in the sample as a whole.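 Single-concentration screen, 48 h exposure, 96-well plates. Endpoint: percent growth. Below 10 = active.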 Calls of active or inactive are those of the source.

Some test systems named below: NCI-H23 lung; NCI-H226 lung; HOP-62 NSCLC; NCI-H460 lung; HOP-92 NSCLC; NCI-H522 lung; A549/ATCC NSCLC; 786-0 renal; COLO 205 colon; DU-145 prostate; K-562 leukemia; MALME-3M melanoma; MDA-MB-231 breast; RXF 393 renal; SF-268 CNS; SF-295 CNS; SF-539 CNS; UACC-257 melanoma; M14 melanoma.
Assay in all cases: NCI-60 one-dose screen, 48 h (100 = growth as untreated, 0 = no growth, -100 = all killed)
What all share (settings): 10 µM unless noted

As for `C[C@]12CC[C@H]3[C@@H](C[C@@H]4SC(Nc5ccccc5)=N[C@@]45C/C(=N/O)CC[C@]35C)[C@@H]1CCC2=O`, the growth in the test on NCI-H23 lung is 79.5% (inactive); in the test with NCI-H226 lung it was 114% (inactive); in the test on HOP-62 NSCLC, 94% (inactive); in the test with NCI-H460 lung, 56.4% (inactive); with HOP-92 NSCLC it was 107% (inactive); in the test on NCI-H522 lung, 71.5% (inactive). Also, the growth with A549/ATCC NSCLC is 88.9% (inactive); with 786-0 renal it was 18.4% (inactive); in the test on COLO 205 colon, 97% (inactive); in the test on DU-145 prostate it was 29.8% (inactive); with K-562 leukemia it was 12.5% (inactive); with MALME-3M melanoma, 83.8% (inactive). Also, the growth is 78.2% (inactive) in the test on MDA-MB-231 breast; 28.8% (inactive) in the test with RXF 393 renal; 57.7% (inactive) with SF-268 CNS; 55.7% (inactive) in the test on SF-295 CNS; 44.2% (inactive) in the test with SF-539 CNS; 99.9% (inactive) in the test on UACC-257 melanoma. Besides, in the test with M14 melanoma, the growth was 68.5% (inactive).
`CCCCCCCCCCCCCCCC[N+](C)(C)Cc1ccccc1`: the growth in the test on NCI-H23 lung was 9.06% (active) and -49.4% (active); in the test on NCI-H226 lung, 21.5% (inactive) and -6.4% (active); in the test on HOP-62 NSCLC, 17.9% (inactive) and -86.3% (active); in the test on NCI-H460 lung, 15.7% (inactive) and -100% (active); in the test on HOP-92 NSCLC it was -39.2% (active) and -55.5% (active); in the test on NCI-H522 lung, 4.46% (active) and -58.2% (active). Moreover, the growth with 786-0 renal is 11% (inactive) and -94.1% (active); in the test on COLO 205 colon, -30.4% (active) and -100% (active); with DU-145 prostate, 26.7% (inactive) and -40.3% (active); in the test on K-562 leukemia, 15% (inactive) and -22.5% (active); with MALME-3M melanoma, -25% (active) and -55.5% (active); in the test on MDA-MB-231 breast, -41.4% (active) and -70.1% (active). Moreover, the growth in the test with RXF 393 renal was 0.124% (active); in the test on SF-268 CNS, 0.106% (active) and -74.5% (active); in the test with SF-295 CNS, 20.6% (inactive) and -28.5% (active); with SF-539 CNS it was -61.2% (active) and -99.3% (active); in the test on M14 melanoma it was -45.6% (active) and -88.7% (active).
Turning to `O=P1(N(CCCl)CCCl)NCCCO1` (stereo not given), the growth with NCI-H23 lung was 112% (inactive); in the test with NCI-H226 lung it was 101% (inactive); in the test with HOP-62 NSCLC it was 105% (inactive); in the test with NCI-H460 lung, 104% (inactive); in the test with HOP-92 NSCLC, 131% (inactive); in the test with NCI-H522 lung, 109% (inactive). The growth is 104% (inactive) in the test on 786-0 renal; 116% (inactive) with COLO 205 colon; 124% (inactive) in the test with DU-145 prostate; 104% (inactive) in the test with K-562 leukemia; 96.5% (inactive) in the test on MALME-3M melanoma; 107% (inactive) in the test on MDA-MB-231 breast. The growth with RXF 393 renal is 110% (inactive); in the test with SF-268 CNS it was 117% (inactive); in the test with SF-295 CNS, 107% (inactive); in the test on SF-539 CNS, 110% (inactive); in the test on UACC-257 melanoma it was 109% (inactive); with M14 melanoma, 101% (inactive).
On to `CCCCCCCCCCCCCCCC[N+](C)(C)C`, for which the growth with NCI-H23 lung is -83.6% (active) and 20.7% (inactive); in the test with NCI-H226 lung, -54.8% (active) and 46.7% (inactive); with HOP-62 NSCLC it was -76.6% (active) and -23.9% (active); with NCI-H460 lung it was -84% (active) and 0.102% (active); in the test with HOP-92 NSCLC it was -45.3% (active) and -18.4% (active); with NCI-H522 lung, -57.9% (active) and -39.7% (active). The growth in the test on A549/ATCC NSCLC is 29.4% (inactive); in the test with 786-0 renal, -83.5% (active) and 4.56% (active); in the test with COLO 205 colon, -74% (active) and -89.8% (active); in the test on DU-145 prostate it was -91.4% (active) and 15.9% (inactive); in the test on K-562 leukemia, -70% (active) and 9.42% (active); in the test on MALME-3M melanoma, -76.5% (active) and 13.8% (inactive). Further, the growth with MDA-MB-231 breast was -76.5% (active) and -8.58% (active); in the test with RXF 393 renal, -31.9% (active); with SF-268 CNS it was -57.5% (active) and -3.48% (active); in the test on SF-295 CNS, -65.5% (active) and 10.1% (inactive); in the test with SF-539 CNS, -67.3% (active) and -8.94% (active); with UACC-257 melanoma it was 61.2% (inactive). Besides, in the test with M14 melanoma, the growth was -87.8% (active) and -43.2% (active).
Take `Cc1c(C)c(N)c(C)c(C)c1N`: the growth was 79.2% (inactive) with NCI-H23 lung; 98.5% (inactive) in the test on NCI-H226 lung; 90.6% (inactive) in the test with HOP-62 NSCLC; 97.5% (inactive) in the test on HOP-92 NSCLC; 40.8% (inactive) in the test with NCI-H522 lung; 79.6% (inactive) in the test on A549/ATCC NSCLC. The growth with 786-0 renal is 107% (inactive); with COLO 205 colon, 91.9% (inactive); in the test on DU-145 prostate, 6.41% (active); in the test with K-562 leukemia, 97.8% (inactive); with MALME-3M melanoma it was 93.2% (inactive); with MDA-MB-231 breast it was 83.2% (inactive). The growth in the test with RXF 393 renal is 84.1% (inactive); in the test with SF-268 CNS, 91.5% (inactive); in the test on SF-295 CNS, 85.4% (inactive); with SF-539 CNS, 108% (inactive); in the test on UACC-257 melanoma, 92.9% (inactive); with M14 melanoma, 98.7% (inactive).
In the case of `Cc1ccc(S(=O)(=O)n2cc([C@@]3(O)C[C@H](CSC#N)OC3=O)c3ccccc32)cc1`, the growth with NCI-H23 lung was 82% (inactive); in the test on NCI-H226 lung it was 85.3% (inactive); in the test with HOP-62 NSCLC, 100% (inactive); with NCI-H460 lung, 86.3% (inactive); in the test with HOP-92 NSCLC, -28.2% (active); with NCI-H522 lung it was 86.3% (inactive). Also, the growth in the test with A549/ATCC NSCLC is 70.6% (inactive); in the test with 786-0 renal, 95.6% (inactive); in the test on COLO 205 colon, 59.2% (inactive); with DU-145 prostate, 43.9% (inactive); in the test with K-562 leukemia, 48.5% (inactive); with MALME-3M melanoma, 61.7% (inactive). The growth was 55.3% (inactive) in the test with MDA-MB-231 breast; 50.9% (inactive) in the test on RXF 393 renal; 72.4% (inactive) with SF-268 CNS; 94.8% (inactive) in the test on SF-295 CNS; 51.2% (inactive) with SF-539 CNS; 96.1% (inactive) in the test with UACC-257 melanoma. In the test on M14 melanoma, the growth is 66.2% (inactive).
